SMARCA2 activ – activators of SMARCA2 function; activation, % at 9.1 µM; AID 652017; MG213 cells, MMTV-luciferase reporter, dexamethasone, overnight; actives 1% (n = 370,000); in the data active = activation above about 7.8%
DAX1 inh-1 – inhibitors of human orphan nuclear receptor DAX1 (NR0B1) | P51843 | inhibition, % at 6.75 µM | HEK293 Gal4-DAX1 luciferase reporter, luminescence | actives 0.99% (n = 340,000);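 active = inhibition above the mean over all tested compounds plus 3 SD, cut at about 4.2% in these data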;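 note: inhibition shows as a rise in luminescence from relieved DAX1 repression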
Target sequence (P51843 207-470 limits assumed): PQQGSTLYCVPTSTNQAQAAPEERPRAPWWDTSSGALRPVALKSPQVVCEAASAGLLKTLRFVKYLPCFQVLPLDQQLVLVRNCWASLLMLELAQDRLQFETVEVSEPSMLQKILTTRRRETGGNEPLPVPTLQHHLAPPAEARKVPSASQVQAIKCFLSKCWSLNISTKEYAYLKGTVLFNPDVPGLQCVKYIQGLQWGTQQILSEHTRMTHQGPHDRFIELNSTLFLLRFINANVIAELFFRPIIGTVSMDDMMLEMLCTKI
DAX1 inh-2 – inhibitors of DAX1 repression of SF-1 activated StAR promoter; HEK293T StAR-luciferase reporter, SF-1/DAX-1 repression relief; inhibition, % at 6.8 µM; actives 1.1% (n = 370,000); AID 652010;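 active = inhibition above the mean over all tested compounds plus 3 SD, cut at about 3.6% in these data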;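 note: higher inhibition means more luminescence from relief of DAX-1 repression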
ssDAF-12 act – activators of S. stercoralis DAF-12 nuclear receptor; HEK293 ssDAF-12/GRIP1 lit1-tk-luc reporter, luminescence; % of 3 µM dafachronic acid response; activation, % at 6.8 µM; actives 1% (n = 370,000); AID 652126;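 active = activation above the mean over all tested compounds plus 3 SD, cut at about 0.9% in these data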
hgDAF12 agonist – activates the H. glycines DAF-12 receptor ligand-binding domain; HEK293 GAL4-hgDAF12 UAS-luciferase reporter, agonist luminescence; normalized to butyrate control; activation, % at 6.8 µM; actives 1.8% (n = 370,000); AID 687014;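 active = activation above a cutoff set at the mean of all screened compounds plus 3 SD, cut at about 10% in these data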
hcDAF-12 act – activators of H. contortus DAF-12 nuclear receptor; actives 1.4% (n = 370,000); HEK293 hcDAF-12 lit1-tk-luc reporter, luminescence; 0% DMSO, 100% Δ7-dafachronic acid; activation, % at 6.8 µM; AID 652067;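 active = activation above the mean of all tested compounds plus 3 SD, cut at about 5.5% in these data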
LXRb hcDAF ctr – counter-screen for hcDAF-12 agonists: agonists of human LXR-beta. shares compounds with hcDAF-12 act. HEK293 Gal4-LXR tk-luc reporter, luminescence, 24 h; normalized: DMSO 0%, positive control 100%. activation, % at 6.8 µM. 3,400 tested, under 10 active. AID 743027;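 active = mean percent activation of the reporter above a cutoff set as the average over tested compounds plus their standard deviation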
hcDAF12 ag – hcDAF-12 agonism, confirmation assay; shares compounds with hcDAF-12 act; HEK293 hcDAF-12 lit1-tk-luc reporter, luminescence; % of Δ7-dafachronic acid response; activation, % at 6.8 µM; actives 61% (n = 3,400); AID 743032;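 active = mean activation across triplicate tests above the threshold derived from the earlier primary screen, cut at about 5.5% in these data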
A number is an active result. In the library only some 4.8% were active in any assay of this set; here they are far more common.

For COCC1CCCCN1C(=O)c1ccc2oc(CCCc3ccccc3)nc2c1 (configuration not stated) the results were SMARCA2 activ inactive, DAX1 inh-1 inactive, DAX1 inh-2 inactive, ssDAF-12 act inactive, hgDAF12 agonist inactive and hcDAF-12 act inactive.
CC(=O)Oc1c(Br)cc(N(C(C)=O)S(=O)(=O)c2ccccc2)c2ccccc12 was read as SMARCA2 activ inactive, DAX1 inh-1 inactive, DAX1 inh-2 inactive, ssDAF-12 act inactive, hgDAF12 agonist inactive, hcDAF-12 act 12, LXRb hcDAF ctr inactive and hcDAF12 ag inactive.
COc1ccc(-n2c(SCC(=O)NCCCSC)nnc2-c2ccncc2)cc1 was read as SMARCA2 activ inactive, DAX1 inh-2 inactive, ssDAF-12 act inactive, hgDAF12 agonist inactive and hcDAF-12 act inactive.
For O=C(NCCN1CCc2ccccc2C1)C1CCN(S(=O)(=O)N2CCC3(CC2)OCCO3)CC1 the results were SMARCA2 activ inactive, DAX1 inh-1 inactive, DAX1 inh-2 inactive, ssDAF-12 act inactive, hgDAF12 agonist inactive, hcDAF-12 act 7.5, LXRb hcDAF ctr inactive and hcDAF12 ag inactive.
For Cc1cc2ccccn2c1C(=O)Nc1ccc(Cl)cc1 the results were SMARCA2 activ inactive, DAX1 inh-1 inactive, DAX1 inh-2 inactive, ssDAF-12 act inactive, hgDAF12 agonist inactive, hcDAF-12 act 8.8, LXRb hcDAF ctr inactive and hcDAF12 ag 9.4.
Screening Clc1ccc(OCCCCN2CCc3ccccc3C2)cc1 returned SMARCA2 activ inactive, DAX1 inh-1 inactive, DAX1 inh-2 inactive, ssDAF-12 act inactive, hgDAF12 agonist inactive, hcDAF-12 act 10.3, LXRb hcDAF ctr inactive and hcDAF12 ag inactive.
`Cc1ccsc1/C=N/NC(=O)CNC(=O)c1ccccc1` gave SMARCA2 activ inactive, DAX1 inh-1 inactive, DAX1 inh-2 inactive, ssDAF-12 act inactive, hgDAF12 agonist inactive and hcDAF-12 act inactive.
Screening O=C(NC(=S)Nc1ccc(Cl)cc1)c1ccccc1 returned SMARCA2 activ inactive, DAX1 inh-1 inactive, DAX1 inh-2 inactive, ssDAF-12 act inactive, hgDAF12 agonist 13, hcDAF-12 act 8.0, LXRb hcDAF ctr inactive and hcDAF12 ag inactive.
For O=C(NCCc1c[nH]c2ccccc12)OCc1cn(Cc2cccc(C(F)(F)F)c2)nn1 the results were SMARCA2 activ inactive, DAX1 inh-2 inactive, ssDAF-12 act inactive, hgDAF12 agonist inactive and hcDAF-12 act inactive.
`CC(=O)NNc1ncnc2ccccc12` gave SMARCA2 activ inactive, DAX1 inh-1 8.7, DAX1 inh-2 inactive, ssDAF-12 act inactive, hgDAF12 agonist inactive, hcDAF-12 act 10.0, LXRb hcDAF ctr inactive and hcDAF12 ag inactive.
Screening CC(=O)c1cc(-c2csc(C=O)c2)c(=O)n2c1CCC2 returned SMARCA2 activ inactive, DAX1 inh-2 inactive, ssDAF-12 act inactive, hgDAF12 agonist inactive and hcDAF-12 act inactive.
`C=CCN1C(=O)c2ccc(C(=O)N3CCN(S(=O)(=O)c4cccc([N+](=O)[O-])c4)CC3)cc2C1=O` gave SMARCA2 activ inactive, DAX1 inh-1 inactive, DAX1 inh-2 inactive, ssDAF-12 act inactive, hgDAF12 agonist inactive and hcDAF-12 act inactive.
`O=C(CCSc1nc2ccccc2o1)N1CCOCC1` gave SMARCA2 activ inactive, DAX1 inh-1 inactive, DAX1 inh-2 inactive, ssDAF-12 act inactive, hgDAF12 agonist inactive, hcDAF-12 act 7.1, LXRb hcDAF ctr inactive and hcDAF12 ag inactive.
`CCCCCCCCN1C(=O)[C@@H](CC(=O)N2CCCCC2)C[C@@]2(C(=O)OC)C1=C[C@H](C(C)C)O[C@@H]2C1CC1` gave SMARCA2 activ inactive, DAX1 inh-2 inactive, ssDAF-12 act inactive, hgDAF12 agonist inactive and hcDAF-12 act inactive.
`O=C(CC1C(=O)NCCN1Cc1ccccc1)NCCCOc1cccnc1` (configuration not stated) gave SMARCA2 activ inactive, DAX1 inh-1 inactive, DAX1 inh-2 inactive, ssDAF-12 act inactive, hgDAF12 agonist inactive, hcDAF-12 act 13.9, LXRb hcDAF ctr inactive and hcDAF12 ag inactive.
Oc1ccccc1-c1ccn[nH]1 was read as SMARCA2 activ inactive, DAX1 inh-1 inactive, DAX1 inh-2 inactive, ssDAF-12 act inactive, hgDAF12 agonist inactive and hcDAF-12 act inactive.
Screening Cc1cc2ncc(-c3ncc(C(F)(F)F)cc3Cl)cn2n1 returned SMARCA2 activ inactive, DAX1 inh-1 inactive, DAX1 inh-2 inactive, ssDAF-12 act inactive, hgDAF12 agonist 11.7, hcDAF-12 act 8.3, LXRb hcDAF ctr inactive and hcDAF12 ag 6.7.
For Nc1nn2cc(-c3ccc(Br)cc3)nc2c2ccccc12 the results were SMARCA2 activ inactive, DAX1 inh-1 inactive, DAX1 inh-2 inactive, ssDAF-12 act 1.6, hgDAF12 agonist inactive, hcDAF-12 act 10.8, LXRb hcDAF ctr inactive and hcDAF12 ag 13.9.
Screening COC(=O)c1cc2c(c3c4cc(OC)ccc4n(S(=O)(=O)c4ccc(C)cc4)c13)C(=O)N(C)C2 returned SMARCA2 activ inactive, DAX1 inh-2 inactive, ssDAF-12 act inactive, hgDAF12 agonist inactive and hcDAF-12 act inactive.
Screening CCCC/C=C1/[C@H](c2ccc(Cl)cc2)N(Cc2ccc3c(c2)OCO3)C2=N[C@H](c3ccccc3)CC(=O)N21 returned SMARCA2 activ inactive, DAX1 inh-2 inactive, ssDAF-12 act inactive, hgDAF12 agonist inactive and hcDAF-12 act inactive.
O=C(O)[C@@H]1CCCN1C(=O)c1ccccc1N1C(=O)[C@@H]2Cc3c([nH]c4ccccc34)C(c3cccc(Cl)c3)N2C1=O (some centres not stated) was read as SMARCA2 activ inactive, DAX1 inh-1 inactive, DAX1 inh-2 inactive, ssDAF-12 act inactive, hgDAF12 agonist inactive, hcDAF-12 act 8.8, LXRb hcDAF ctr inactive and hcDAF12 ag inactive.
COC(=O)[C@H](Cc1ccccc1)N(Cc1cn(Cc2ccccc2)nn1)S(=O)(=O)c1ccccc1Br was read as SMARCA2 activ inactive, DAX1 inh-2 inactive, ssDAF-12 act inactive, hgDAF12 agonist inactive and hcDAF-12 act inactive.
Screening CN(C)c1ccc(/C=C/c2ccncc2)cc1 returned SMARCA2 activ inactive, DAX1 inh-1 inactive, DAX1 inh-2 inactive, ssDAF-12 act inactive, hgDAF12 agonist inactive and hcDAF-12 act inactive.
COc1ccccc1-c1nnc(SCC(=O)N2CCOCC2)o1 was read as SMARCA2 activ inactive, DAX1 inh-1 inactive, DAX1 inh-2 inactive, ssDAF-12 act 1.1, hgDAF12 agonist inactive, hcDAF-12 act 10, LXRb hcDAF ctr inactive and hcDAF12 ag 11.

Screening results from PubChem.
